About 83,000 compounds went through this panel and 20% of them were active in at least one assay; those are over-represented in the sample as a whole.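 Treatment: one concentration, 48 hours, 96-well format. Scoring: percent growth, with anything below 10 considered active.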 A number with no mark means an inactive call. The source made the active and inactive calls.
tested on: SNB-75 CNS; experiment: NCI-60 one-dose screen, 48 h (100 = growth as untreated, 0 = no growth, -100 = all killed); conditions: 10 µM unless noted

**Q.** With Cc1ccc2c(c1)C(=O)/C(=C/c1ccc(OCC(=O)c3ccccc3)cc1)O2 as the compound, how does the growth read?
**A.** 109%

**Q.** Which growth does the source give for O=C1C2CC=CCC2C(=O)N1CNc1ccc(Cl)cc1 (centres undefined) here?
**A.** 78.2%

**Q.** Which growth does the source give for O=C1C[C@H](Sc2nc(-c3ccc(F)cc3)cc(C(F)(F)F)n2)[C@H]2CO[C@@H]1O2 here?
**A.** 98.3%

**Q.** Which growth does the source give for CCN(CC)CCCNc1cccc2c(SCc3ccccc3)ccnc12 here?
**A.** 87.1%

**Q.** Cc1cc(=O)oc2cc(Oc3nc(-c4cccs4)cn4c(-c5cccs5)cnc34)ccc12 was tested. Which growth did it give?
**A.** 35.6%

**Q.** With CCCCN(CCCC)Cc1c(C)[nH]c2cc(OC)ccc2c1=O as the compound, how does the growth read?
**A.** 89.5%

**Q.** With CCCCCCCCCCCCCC1=NCCN1CCO as the compound, how does the growth read?
**A.** 150%

**Q.** With CCN1CCN(Cc2ccc(NC(=O)Nc3nc4ccc(Oc5ccnc(C(=O)NC)c5)cc4s3)cc2C(F)(F)F)CC1 as the compound, how does the growth read?
**A.** -87.4% (active)

**Q.** With CCCCN(CCCC)CCC(C)(O)c1cc2ccccc2c2ccccc12 (centres undefined) as the compound, how does the growth read?
**A.** 106%

**Q.** How did the growth turn out when CCCCN(CC)CCCCCCCCCCN1CCCc2cc(OC)ccc21 was run?
**A.** 93.2%

**Q.** With N#Cc1ccc(NC(=O)Nc2ccc(Cc3ccc(NC(=O)Nc4ccc(C#N)cc4)cc3)cc2)cc1 as the compound, how does the growth read?
**A.** 83.3%

**Q.** With Clc1nc(Cl)c2c3c(sc2n1)CCCC3 as the compound, how does the growth read?
**A.** 89%

**Q.** For CCN(CC)c1ccc(/C=C/C2=[N+](C)c3ccccc3C2(C)C)cc1, which growth is on record?
**A.** 26.4%

**Q.** For COc1ccc(OCC(=O)Nc2ccc(-c3nc4ccccc4s3)cc2C)cc1, which growth is on record?
**A.** 83.4%

**Q.** With COc1cc(-c2nc3ccccc3s2)ccc1NC(=O)COc1ccc(Cl)cc1 as the compound, how does the growth read?
**A.** 21.3%

**Q.** How did the growth turn out when CCN(CC)CC(O)CNc1c2ccc([N+](=O)[O-])cc2nc2cc(OC)c(OC)cc12 (centres undefined) was run?
**A.** -94.6% (active)

**Q.** Cc1ccc(/C=C2\Oc3cc(OCC(=O)c4ccc(Cl)cc4)ccc3C2=O)cc1 was tested. Which growth did it give?
**A.** 103%

**Q.** With O=c1c(/C=C/c2ccco2)nnc(SCCN2CCOCC2)n1/N=C/c1ccc([N+](=O)[O-])cc1 as the compound, how does the growth read?
**A.** 99.9%

**Q.** CNC(=O)c1cc(Oc2ccc3nc(NC(=O)Nc4ccc(CN5CCOCC5)c(C(F)(F)F)c4)sc3c2)ccn1 was tested. Which growth did it give?
**A.** 59.4%

**Q.** Which growth does the source give for Cc1ccc(SCN2CCN(c3cccc(Cl)c3)CC2)cc1 here?
**A.** 85.4%

**Q.** How did the growth turn out when COC1=CC(=O)C(OC)=C(OC)C1=O was run?
**A.** 90.1%

**Q.** How did the growth turn out when CN(CC(=O)N(Cc1ccc(C2CCCCC2)cc1)c1ccc(C(=O)NO)cc1)S(=O)(=O)c1c(F)c(F)c(F)c(F)c1F was run?
**A.** 84.5%

**Q.** O=C1Nc2c(ccc(Cl)c2Cl)/C1=C/c1cc(Br)c(O)c(Br)c1 was tested. Which growth did it give?
**A.** 70.2%

**Q.** With Oc1ccccc1N=Cc1c(O)ccc2ccccc12 as the compound, how does the growth read?
**A.** 69.8%

**Q.** Which growth does the source give for c1ccc(CSc2ncnc3nc[nH]c23)nc1 here?
**A.** 97.2%

**Q.** For CCN(CC)c1ccc(CNc2cc(C)nc3ccc(OC)cc23)cc1, which growth is on record?
**A.** 65.8%

**Q.** Which growth does the source give for CN(C)c1ccc(/C=C(\C#N)c2nc3ccccc3s2)cc1 here?
**A.** 89.4%

**Q.** CC1CN(Cc2ccco2)C(=S)N(c2ccccc2)C1=O (centres undefined) was tested. Which growth did it give?
**A.** 62.2%

**Q.** For C=C1CC[C@@H]2[C@](C)(COC(C)=O)[C@H](OC(C)=O)CC[C@@]2(C)[C@@H]1CC(NCc1ccc(F)cc1)C1=CCOC1=O (some centres undefined), which growth is on record?
**A.** 58.1%

**Q.** For O=C(O)c1cccnc1Br, which growth is on record?
**A.** 86.2%

**Q.** How did the growth turn out when C=CC[N+]1(CC)CCN=C1CCCCCCCCCCCCCCCCC (centres undefined) was run?
**A.** -92.1% (active)

**Q.** For O=C1/C(=C\c2cn(C(=O)c3ccc(Cl)cc3)c3ccccc23)c2ccccc2N1c1c(Cl)cccc1Cl, which growth is on record?
**A.** 82.3%

**Q.** CSc1[nH]c2ncnc(N)c2c1C#N was tested. Which growth did it give?
**A.** 82.5%

**Q.** Cn1c2ccccc2c2c3c(c4c5ccccc5[nH]c4c21)C(=O)N(N)C3=O was tested. Which growth did it give?
**A.** 63.9%

**Q.** For CC(=O)CC(C)(C)c1ccc(Cl)cc1, which growth is on record?
**A.** 81.9%

**Q.** Which growth does the source give for OC(c1cc(-c2ccccc2)nc2ccc(Cl)cc12)C1CCCCN1 (centres undefined) here?
**A.** 61.9%

**Q.** With CCN(CC)Cc1cc(Nc2c3ccccc3nc3cc(Cl)ccc23)ccc1O as the compound, how does the growth read?
**A.** -100% (active)

**Q.** How did the growth turn out when O=[N+]([O-])c1c(F)cccc1Nc1cccc(F)c1 was run?
**A.** 81.6%

**Q.** For COc1ccc(-c2cn3c(-c4ccc(OC)cc4)cnc3c(Oc3ccc4c(C)cc(=O)oc4c3)n2)cc1, which growth is on record?
**A.** 14.3%

Source: PubChem BioAssay (NCI)
